# EBI2 block: blocks human EBI2 receptor beta-arrestin signaling. EBI2 beta-arrestin recruitment, luminescence, 7a,25-OHC stimulated. inhibition, % at 5 µM. 0.81% of 360,000 active. AID 651636; in the data active = inhibition above about 38%;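 also: enzyme fragment complementation signal reports receptor beta-arrestin coupling in cells; 0% = agonist plus DMSO wells and 100% = wells without agonist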
# SENP8 block-1: blocks the human protease SENP8; Q96LD8; 1.2% of 330,000 active; inhibition, % at 10 µM; purified SENP8, Z-RLRGG-aminoluciferin cleavage, luminescence; in the data active = inhibition above about 50%
# Target sequence (Q96LD8 whole entry, looked up): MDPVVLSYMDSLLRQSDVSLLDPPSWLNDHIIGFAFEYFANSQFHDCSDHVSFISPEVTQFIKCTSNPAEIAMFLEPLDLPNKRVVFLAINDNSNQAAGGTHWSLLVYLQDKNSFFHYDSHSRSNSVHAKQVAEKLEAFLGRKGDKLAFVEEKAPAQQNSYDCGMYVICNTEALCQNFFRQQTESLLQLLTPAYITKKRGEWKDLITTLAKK
# AHR activator: human AHR activation; P35869; AHR-responsive luciferase reporter cells, luminescence; activation, % at 5 µM; 2.5% of 320,000 active; in the data active = activation above about 47%;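 also: 0% = vehicle wells and 100% = reference agonist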
# SENP6 block: inhibitors of human SENP6 protease; Recombinant SENP6 catalytic domain, aminoluciferin luminescence; inhibition, % at 10 µM; 1.8% of 330,000 active; AID 2599;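 active = inhibition above about 50% at the single tested dose, limit read from the data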;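 also: plate controls were DMSO wells with enzyme for no effect and DMSO wells lacking enzyme for full effect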
# SENP7 block: SENP7 protease inhibition; 1.5% of 330,000 active; recombinant SENP7, Z-RLRGG-aminoluciferin luminescence, 40 min; inhibition, % at 5 µM; Q9BQF6; AID 434973;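 active = inhibition above about 50% at the single test dose, limit read from the data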;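 also: plate controls were DMSO with enzyme for no effect and no enzyme buffer wells for full effect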
# SENP8 block-2: inhibitors of human SENP8 protease; recombinant SENP8, Nedd8 substrate fluorescence; inhibition, % at 20 µM; 0.64% of 360,000 active; AID 602440; in the data active = inhibition mostly above about 40%, no sharp cut-off; inactive = mostly below about 27%
# SENP8 confirm: confirmation of human SENP8 protease inhibitors | shares compounds with SENP7 block | Recombinant SENP8, Z-RLRGG-aminoluciferin luminescence, 60 min | inhibition, % at 12.5 µM | 40% of 6,200 active | AID 488912;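 active = mean inhibition across replicates above about 50%, limit read from the data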
# SENP6 confirm: human SENP6 inhibition, confirmed. shares compounds with SENP7 block. recombinant SENP6, Z-RLRGG-aminoluciferin luminescence. inhibition, % at 12.5 µM. 58% of 6,200 active
# SENP7 conf: human SENP7 inhibition, confirmed; inhibition, % at 12.5 µM; 69% of 6,200 active; shares compounds with SENP7 block; recombinant SENP7, Z-RLRGG-aminoluciferin luminescence, 40 min; AID 488917
# Casp3 SENP sel: caspase-3 inhibition (SENP selectivity assay). 60% of 6,200 active. shares compounds with SENP7 block. purified caspase-3, Z-DEVD-aminoluciferin luminescence, 60 min. AID 488918. inhibition, % at 12.5 µM;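 active = mean inhibition above about 50%, limit read from the data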;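 also: plate controls were enzyme with DMSO for no effect and wells without caspase-3 for full effect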
# Target sequence (P42574 28-227 limits assumed): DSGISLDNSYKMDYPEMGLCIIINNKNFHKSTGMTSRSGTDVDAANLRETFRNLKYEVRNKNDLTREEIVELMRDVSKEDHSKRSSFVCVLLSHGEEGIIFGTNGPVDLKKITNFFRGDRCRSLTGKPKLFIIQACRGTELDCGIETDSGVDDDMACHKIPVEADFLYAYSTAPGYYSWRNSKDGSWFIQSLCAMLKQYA
# SENP luc ctr: interferes with luciferase luminescence in SENP counter-screen | shares compounds with SENP7 block | Pre-incubated SENP8/Z-RLRGG-aminoluciferin, luciferase luminescence interference | inhibition, % at 12.5 µM | 39% of 6,200 active | AID 488919;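 active = mean inhibition above about 50% when retested at one dose, limit read from the data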;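 also: plate controls were DMSO wells with completed reaction for no effect and substrate without enzyme for full effect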
# Numbers without * were called inactive; · = not tested or not shown. Rows were chosen to be rich in hits. Some 5% of all compounds tested hit in one or more screens of this group.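 The calls were made as follows, unless noted: active = mean inhibition above about 50% in the one-dose retest (limit read from the data); inactive = the rest.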
SMILES,EBI2 block,SENP8 block-1,AHR activator,SENP6 block,SENP7 block,SENP8 block-2,SENP8 confirm,SENP6 confirm,SENP7 conf,Casp3 SENP sel,SENP luc ctr
Cc1nc(NC(=O)c2ccccc2)sc1-c1csc(N)n1,-7,30,-1,0,68*,-24,57*,53*,77*,65*,61*
Cc1ccccc1OCc1nc2ccccc2[nH]1,-4,68*,3,80*,86*,1,72*,72*,92*,86*,62*
O=C(/C=C\c1ccc(-c2cccc([N+](=O)[O-])c2)o1)N1CCOCC1,-1,-11,27,-11,-4,15,·,·,·,·,·
O=C(Nc1ccccc1)Nc1ccc2c(c1)CCC2,2,62*,·,84*,80*,4,48,57*,91*,60*,81*
N=C1/C(=C/c2ccc(-c3cccc(C(=O)O)c3)o2)C(=O)N=C2SC=C(c3ccccc3)N12,1,46,11,65*,11,-30,26,-1,-8,3,4
NC(=O)c1ccc(NC(=O)c2ccc3c(c2)OCO3)cc1,-6,0,7,9,46,12,·,·,·,·,·
Cc1ccc(NC2=C/C(=N/S(=O)(=O)c3cccs3)c3ccccc3C2=O)cc1,32,46,-2,77*,69*,94*,10,54*,12,3,-5
Cc1ccc2c(c1)cc1c(=O)n(CC(=O)NCCN3CCCC3)nc(C)n12,-5,-9,2,-13,17,-78,·,·,·,·,·
O=C(c1c(F)cccc1F)N1CCN(CCOc2ccccc2)CC1,-8,2,0,-19,-7,17,·,·,·,·,·
CC(=O)c1ccc(NC(=O)C2CCCN2S(=O)(=O)c2ccc(F)cc2)cc1 (configuration not stated),-10,-3,-1,-9,-9,-4,·,·,·,·,·
Cc1ccc(-c2nc(-c3ccncc3)no2)cc1Cl,-6,23,-4,30,55*,12,23,20,35,39,11
O=C(O)COc1ccccc1/C=N/NC(=O)CSc1nc2ccccc2n1Cc1ccccc1Cl,-1,11,2,14,3,12,·,·,·,·,·
CCCc1ccc(C(=O)NNC(=O)c2ccc(Br)cc2)cc1,26,8,1,-8,2,18,·,·,·,·,·
O=C(Nc1cc(S(=O)(=O)N2CCOCC2)ccc1N1CCOCC1)c1cccs1,-2,7,0,-19,-2,4,·,·,·,·,·
COc1ccc2oc(C(=O)Nc3nc4ccc(S(C)(=O)=O)cc4s3)c(C)c2c1,-13,4,-3,-3,-14,-442,·,·,·,·,·
Cc1ccc(CCC(=O)Nc2nccs2)o1,-12,3,0,4,92*,13,0,-2,-8,-1,-2
Cc1ccc2nc(-c3ccc(NC(=O)c4ccco4)cc3)[nH]c2c1,26,-2,-11,51*,35,-148,11,10,64*,28,42
CCc1ccc(/C=C2/SC(=S)N(CCC(=O)Nc3cccc(C(=O)O)c3)C2=O)cc1,-2,79*,3,38,52*,21*,28,24,22,32,17
Cc1ccc(-c2nnc(COC(=O)c3cccs3)o2)cc1,-4,71*,1,78*,72*,-2,80*,78*,94*,78*,69*
COc1cccc(COC(=O)C(Cc2ccccc2)NC(=O)c2ccco2)c1 (configuration not stated),1,·,·,·,·,19,·,·,·,·,·
Nc1c(-c2ccc(Cl)cc2)cnn1-c1ccccc1,2,84*,-4,87*,93*,21,77*,77*,94*,84*,4

# High-throughput results as filed in PubChem.
